# Results reported in the supplement of paper PMC8728848.
# The full list was thinned out, with the strongest signals kept by preference.
# How the values were obtained:
# Assay in all cases: glycan array binding signal (z-score within array); higher = stronger binding
# Settings in all cases: glycan notation: IUPAC condensed, linker removed
# [1] = biological target: Fuc(a1-2)Gal(b1-3)GalNAc(b1-4)[Neu5Ac(a2-3)]Gal(b1-4)Glc
# Procedure, shortened: (§1)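 Glycan array data were curated from 3228 arrays in the Consortium for Functional Glycomics database and kept only where the protein sequence was available. Glycan names were converted to IUPAC-condensed notation, and columns mapping to the same glycan were averaged. The binding signal is a within-array Z-score, averaged across arrays of the same protein sequence at different concentrations or buffers and across linkers. Negative Z-scores can be read as non-binding.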
# Fuc(a1-2)Gal(b1-4)Glc = biological target: Fuc(a1-2)Gal(b1-4)Glc
# Procedure, shortened: as §1
# Fuc(a1-2)Gal(b1-4)Glc6S = biological target: Fuc(a1-2)Gal(b1-4)Glc6S
# Procedure, shortened: as §1
# Fuc(a1-2)Gal(b1-4)GlcNAc = biological target: Fuc(a1-2)Gal(b1-4)GlcNAc
# Procedure, shortened: as §1
# [2] = biological target: Fuc(a1-2)Gal(b1-4)GlcNAc6S
# Procedure, shortened: as §1
# Fuc(a1-2)Gal6S(b1-4)Glc = biological target: Fuc(a1-2)Gal6S(b1-4)Glc
# Procedure, shortened: as §1
# [3] = biological target: Fuc(a1-2)Gal6S(b1-4)Glc6S
# Procedure, shortened: as §1
# [4] = biological target: Fuc(a1-2)[Gal(a1-4)]Gal(b1-4)GlcNAc
# Procedure, shortened: as §1
# [5] = biological target: Fuc(a1-2)[GalNAc(a1-3)]Gal(b1-4)GlcNAc
# Procedure, shortened: as §1
# [6] = biological target: Fuc(a1-2)[GalNAc(a1-4)]Gal(b1-4)GlcNAc
# Procedure, shortened: as §1
# Gal(a1-3)Gal(b1-3)GlcNAc = biological target: Gal(a1-3)Gal(b1-3)GlcNAc
# Procedure, shortened: as §1
# Gal(a1-3)Gal(b1-4)Glc = biological target: Gal(a1-3)Gal(b1-4)Glc
# Procedure, shortened: as §1
# Gal(a1-3)Gal(b1-4)GlcNAc = biological target: Gal(a1-3)Gal(b1-4)GlcNAc
# Procedure, shortened: as §1
# [7] = biological target: Gal(a1-4)Gal(b1-3)GlcNAc(b1-2)Man(a1-3)[Gal(a1-4)Gal(b1-3)GlcNAc(b1-2)Man(a1-6)]Man(b1-4)GlcNAc(b1-4)GlcNAc
# Procedure, shortened: as §1
# Gal(a1-4)Gal(b1-4)GlcNAc = biological target: Gal(a1-4)Gal(b1-4)GlcNAc
# Procedure, shortened: as §1
# Gal(a1-4)GlcNAc = biological target: Gal(a1-4)GlcNAc
# Procedure, shortened: as §1
# [8] = biological target: Gal(b1-4)GlcNAc(b1-2)[Gal(b1-4)GlcNAc(b1-4)]Man(a1-3)[Gal(b1-4)GlcNAc(b1-2)[Gal(b1-4)GlcNAc(b1-6)]Man(a1-6)]Man(b1-4)GlcNAc(b1-4)GlcNAc
# Procedure, shortened: as §1
# Gal3S6S(b1-4)GlcNAc6S = biological target: Gal3S6S(b1-4)GlcNAc6S
# Procedure, shortened: as §1
# Gal6S(b1-4)GlcNAc = biological target: Gal6S(b1-4)GlcNAc
# Procedure, shortened: as §1
# [9] = biological target: GalNAc(a1-3)Fuc(a1-2)Gal(b1-4)GlcNAc(b1-3)[GalNAc(a1-3)Fuc(a1-2)Gal(b1-4)GlcNAc(b1-6)]GalNAc
# Procedure, shortened: as §1
# GalNAc(b1-3)Gal = biological target: GalNAc(b1-3)Gal
# Procedure, shortened: as §1
# [10] = biological target: Glc(a1-6)Glc(a1-6)Glc(a1-6)Glc
# Procedure, shortened: as §1
# Glc(b1-4)Glc = biological target: Glc(b1-4)Glc
# Procedure, shortened: as §1
# Glc(b1-6)Glc = biological target: Glc(b1-6)Glc
# Procedure, shortened: as §1
# [11] = biological target: GlcNAc(a1-4)Gal(b1-4)GalNAc
# Procedure, shortened: as §1
# [12] = biological target: GlcNAc(a1-6)Gal(b1-4)GlcNAc
# Procedure, shortened: as §1
# [13] = biological target: GlcNAc(b1-2)[GlcNAc(b1-6)]Man(a1-6)[GlcNAc(b1-2)Man(a1-3)]Man(b1-4)GlcNAc(b1-4)GlcNAc
# Procedure, shortened: as §1
# Kdn(a2-3)Gal(b1-4)GlcNAc = biological target: Kdn(a2-3)Gal(b1-4)GlcNAc
# Procedure, shortened: as §1
# [14] = biological target: Neu5Ac(a2-3)Gal(b1-3)GalNAc
# Procedure, shortened: as §1
# [15] = biological target: Neu5Ac(a2-3)Gal(b1-3)GlcNAc(b1-3)Gal(b1-4)GlcNAc
# Procedure, shortened: as §1
# [16] = biological target: Neu5Ac(a2-3)Gal(b1-3)[Fuc(a1-4)]GlcNAc
# Procedure, shortened: as §1
# [17] = biological target: Neu5Ac(a2-3)Gal(b1-3)[Fuc(a1-4)]GlcNAc(b1-3)Gal(b1-4)[Fuc(a1-3)]GlcNAc
# Procedure, shortened: as §1
# [18] = biological target: Neu5Ac(a2-3)Gal(b1-3)[Neu5Ac(a2-6)]GalNAc
# Procedure, shortened: as §1
# [19] = biological target: Neu5Ac(a2-3)Gal(b1-4)GlcNAc(b1-3)Gal(b1-3)GlcNAc
# Procedure, shortened: as §1
# [20] = biological target: Neu5Ac(a2-3)Gal(b1-4)GlcNAc(b1-6)[Gal(b1-3)]GalNAc
# Procedure, shortened: as §1
# [21] = biological target: Neu5Ac(a2-3)Gal(b1-4)GlcNAc(b1-6)[Neu5Ac(a2-3)Gal(b1-3)]GalNAc
# Procedure, shortened: as §1
# Neu5Ac(a2-3)GalNAc = biological target: Neu5Ac(a2-3)GalNAc
# Procedure, shortened: as §1
binder,measurement,setting,value
"UEA-I (Ulex europaeus), P22972 (protein) SDDLSFKFKNFSQNGKDLSFQGDASVIETGVLQLNKVGNNLPDETGGIARYIAPIHIWNCNTGEVASFITSFSFFMETSANPKAATDGLTFFLAPPDSPLRRAGGYFGLFEDTKDNDSSYQTVAVEFDTIGSPVNFDDPGFPHIGIDVNRVKSINAERWNKRYGLNNVANVEIIYEASSKTLTASLTYPSDQTSISVTSIVDLKEILPEWVSVGFSGGTYIGRQATHEVLNWYFTSNLIN",glycan array binding signal (z-score),[1],-0.19
same,glycan array binding signal (z-score),Fuc(a1-2)Gal(b1-4)Glc,5.21
same,glycan array binding signal (z-score),Fuc(a1-2)Gal(b1-4)Glc6S,8.13
same,glycan array binding signal (z-score),Fuc(a1-2)Gal(b1-4)GlcNAc,6.42
same,glycan array binding signal (z-score),[2],6.86
same,glycan array binding signal (z-score),Fuc(a1-2)Gal6S(b1-4)Glc,4.06
same,glycan array binding signal (z-score),[3],8.02
same,glycan array binding signal (z-score),[4],5.33
same,glycan array binding signal (z-score),[5],-0.183
same,glycan array binding signal (z-score),[6],4.61
same,glycan array binding signal (z-score),Gal(a1-3)Gal(b1-3)GlcNAc,-0.18
same,glycan array binding signal (z-score),Gal(a1-3)Gal(b1-4)Glc,-0.172
same,glycan array binding signal (z-score),Gal(a1-3)Gal(b1-4)GlcNAc,-0.186
same,glycan array binding signal (z-score),[7],-0.17
same,glycan array binding signal (z-score),Gal(a1-4)Gal(b1-4)GlcNAc,-0.176
same,glycan array binding signal (z-score),Gal(a1-4)GlcNAc,-0.174
same,glycan array binding signal (z-score),[8],-0.175
same,glycan array binding signal (z-score),Gal3S6S(b1-4)GlcNAc6S,-0.174
same,glycan array binding signal (z-score),Gal6S(b1-4)GlcNAc,-0.188
same,glycan array binding signal (z-score),[9],-0.158
same,glycan array binding signal (z-score),GalNAc(b1-3)Gal,-0.18
same,glycan array binding signal (z-score),[10],-0.177
same,glycan array binding signal (z-score),Glc(b1-4)Glc,-0.178
same,glycan array binding signal (z-score),Glc(b1-6)Glc,-0.185
same,glycan array binding signal (z-score),[11],-0.175
same,glycan array binding signal (z-score),[12],-0.176
same,glycan array binding signal (z-score),[13],-0.186
same,glycan array binding signal (z-score),Kdn(a2-3)Gal(b1-4)GlcNAc,-0.185
same,glycan array binding signal (z-score),[14],-0.18
same,glycan array binding signal (z-score),[15],-0.182
same,glycan array binding signal (z-score),[16],-0.181
same,glycan array binding signal (z-score),[17],-0.186
same,glycan array binding signal (z-score),[18],-0.17
same,glycan array binding signal (z-score),[19],-0.178
same,glycan array binding signal (z-score),[20],-0.183
same,glycan array binding signal (z-score),[21],-0.179
same,glycan array binding signal (z-score),Neu5Ac(a2-3)GalNAc,-0.177
